Reference: ChEMBL document CHEMBL1157539, “Thousands of chemical starting points for antimalarial lead identification” (Nature, 2010)

Test system: Plasmodium falciparum
Assay: GSK_TCMDC: Inhibition of Plasmodium falciparum Dd2 in whole red blood cells, using parasite LDH activity as an index of growth. Test compounds present at 2uM
Type: functional

Structure (SMILES)	Inhibition [%]
CCN(CC)CCN(Cc1ccc(-c2ccc(C(F)(F)F)cc2)nc1)C(=O)Cn1cc(Cc2cnn(C)c2)c(=O)n2nc(-c3ccccc3)cc12.O=C(O)C(O)C(O)C(=O)O	95
O=C(O)C(F)(F)F.c1cc(CN2CCN(c3ccncc3)CC2)cc(-c2cccc(-c3nc4ccccc4[nH]3)c2)c1	98
COc1ccc2nc(-c3cc(-c4ccc(NC(=O)C(C)C)cc4)cnc3N)[nH]c2c1	47
Cc1ccc2c(c1)NCC21CCN(C[C@@H](O)C2CCN(c3ccnc(Cl)c3)CC2)CC1C (some centres undefined)	69

Test system: HepG2
Assay: GSK_TCMDC: Percent inhibition of human HepG2 cell line. Test compounds present at 10uM.
Type: functional

Structure (SMILES)	Inhibition [%]
COc1cc(-c2cc3cc(Cl)c(Cl)cc3[nH]2)ccc1C(=O)NC1CCN(Cc2ccccc2)CC1.O=C(O)C(F)(F)F	12
CC(C)(C)NCCN(Cc1ccc(-c2ccc(C(F)(F)F)cc2)cc1)C(=O)Cn1c(CCc2cccc(F)c2F)nc(=O)c2c1CCC2.O=C(O)C(O)C(O)C(=O)O	6
O=C(Nc1ccc([N+](=O)[O-])cc1)Nc1cc(OCC(F)(F)F)cc(OCC(F)(F)F)c1	71
O=C(O)C(F)(F)F.OCC1CCN(Cc2cccc(-c3ccc(-c4nc5cc(C(F)(F)F)ccc5[nH]4)s3)c2)CC1	0
COc1ccc(NC(=O)Nc2ccc(Nc3nc(C)cc(N4CCCC4)n3)cc2)cc1	14
O=c1c2ccc(F)cc2sn1-c1ccc(Cl)cc1	8
CN1CCC(N2CCN(Cc3ccc(-c4cccc(-c5nc6cc(F)ccc6[nH]5)c4)cc3)CC2)CC1.O=C(O)C(F)(F)F	67
CCc1nc(N)nc(N)c1-c1ccc(F)c(F)c1	58
Nc1cc2c(C3CCN(CC4CCN(C(=O)/C=C/c5ccc(Cl)c(Cl)c5)CC4)CC3)c[nH]c2cn1	0
CN(C)c1ccc(C2(c3ccccc3)N=C(N)N(CCCc3ccccc3)C2=O)cc1.O=C(O)C(F)(F)F (centres undefined)	4
Cc1cc(-c2cccc(CNC3CCN(C)CC3)c2)ccc1S(=O)(=O)NC1CCC1.O=C(O)C(F)(F)F	33
Cc1cccc2nc(-c3ccc(-c4ccc(CN5CCCCC5CO)cc4)cc3)[nH]c12.O=C(O)C(F)(F)F (centres undefined)	32
COc1ccc2nccc([C@@H](O)CN3CCC(NCc4cc5cc(Cl)ccc5[nH]4)CC3)c2c1.O=C(O)C(=O)O	27
Br.CN1C(=O)C(=O)N(CCCCCONC(=N)N)C1=S	21
CC(C)CN(C)Cc1ccc(-c2ccc(-c3nc4ccccc4[nH]3)s2)cc1	8
CC1(C)N=C(N)N=C(N)N1c1ccc(Oc2ccc(Cl)cc2)c(Cl)c1	13
C=CCOc1cccc2c1CCN(CCN1CCC(NC(=O)c3ccc(-c4ccc(Cl)cc4)cc3)CC1)C2	35
O=[N+]([O-])c1cccc(-n2nc(NCc3ccc(Cl)cc3)nc2-c2ccc(F)c(C(F)(F)F)c2)c1	6
CCCNC(=O)C1CCN(C(c2ccccc2)c2ccc(Cl)c(Cl)c2)CC1 (centres undefined)	15
CCCCCCCCN1CCCN(C(=O)c2cccc(NC(=O)Nc3ccc4ccccc4c3)c2)CC1.O=C(O)C(F)(F)F	39

Structure (SMILES)	Inhibition [%]
Cl.NC(=O)c1sc(-n2cnc3ccc(OCC4CCNCC4)cc32)cc1OCc1ccccc1C(F)(F)F	18
CCOC(=O)C(NC(=O)Cc1ccccc1)C(C)C (centres undefined)	39
COc1ccc(C2CCN(CCCCNC(=O)c3ccc(NC(=O)c4ccc(Cl)cc4)cc3)CC2)c(OC)c1.Cl	32
CCOC(=O)CCCOc1cc(Cc2cnc(N)nc2N)cc(OC)c1OC	12
CC(Oc1ccc(Cl)cc1)C(=O)Nc1cc(C(F)(F)F)ccc1N1CCOCC1 (centres undefined)	14
CCOc1ccc2[nH]c(C)cc(=NN=Cc3cccc(F)c3)c2c1	0
CC(=O)Nc1nc(C(=O)Nc2cccc(-c3cccc(-c4nc5cccc(C)c5[nH]4)c3)c2)cs1	28
COCCNCc1ccc(-c2ccc(CNC3CCN(Cc4ccccc4)CC3)cc2)cc1.O=C(O)C(F)(F)F	22
O=C(/C=C/c1ccc(Cl)c(Cl)c1)NCCCCCN1CCC(NC(=O)Nc2ccc(Cl)c(Cl)c2)CC1	23
COc1cc(Cc2cnc(N)nc2N)cc(OCCCCCCN2C(=O)c3ccccc3C2=O)c1OC	15
Cc1cc2nc(-c3ccc(C(=O)NC4CCN(Cc5ccccc5)CC4)s3)[nH]c2cc1C	33
CC(=O)N(C)C1CCN(Cc2ccc(-c3cccc(-c4nc5cc(F)ccc5[nH]4)c3)cc2)C1.O=C(O)C(F)(F)F (centres undefined)	28
CC(C)c1ccc(NC(=O)c2ccc(C(=O)NC3CCN(Cc4ccsc4)C3)cc2)cc1.O=C(O)C(F)(F)F (centres undefined)	17
CCN(CC)CCN(CCN(CC)CC)c1ccc2c(c1)Sc1c(Cl)ccc(Cl)c1S2.Cl	31
O=C(O)C(F)(F)F.Oc1ccc(CCNc2nc(NCc3cccc(-c4cc(C(F)(F)F)ccc4Cl)c3)nc(N3CCNCC3)n2)cc1	33
CCN1CCC(N(Cc2ccc(-c3ccc(C(F)(F)F)cc3)cc2)C(=O)Cn2c(CCc3cccc(F)c3F)cc(=O)c3c2CCCC3)CC1.O=C(O)C(O)C(O)C(=O)O	55
CCN(CC)CCN(Cc1ccc(-c2ccc(C(F)(F)F)cc2)nc1)C(=O)Cn1cc(Cc2cnn(C)c2)c(=O)n2nc(-c3ccccc3)cc12.O=C(O)C(O)C(O)C(=O)O	35
O=C(O)C(F)(F)F.c1cc(CN2CCN(c3ccncc3)CC2)cc(-c2cccc(-c3nc4ccccc4[nH]3)c2)c1	35
COc1ccc2nc(-c3cc(-c4ccc(NC(=O)C(C)C)cc4)cnc3N)[nH]c2c1	43
Cc1ccc2c(c1)NCC21CCN(C[C@@H](O)C2CCN(c3ccnc(Cl)c3)CC2)CC1C (some centres undefined)	46
